In the library only some 19% were active in any assay of this set; here they are far more common.
TDP1 cell noCPT: qHTS for Inhibitors of human tyrosyl-DNA phosphodiesterase 1 (TDP1): qHTS in cells in absence of CPT | DT40 Tdp1-/- hTDP1 cells, no CPT, ATP luminescence, 48 h | Potency, µM (highest dose often 46.2 µM), for the others: at the top dose activity change, negative = growth inhibition, hits mostly inhibitors | 15% of 420,000 active; further: potency means the concentration at half of the fitted maximal effect; nearly all actives have a fitted effect of over 55% in size
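Growth kinetics read by CellTiter-Glo luminescence after ≥48 hr at 37 °C. Cells: DT40 Tdp1-/- stably carrying human TDP1, 400 per well, compound exposure in the absence of CPT (DMSO vehicle).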
IL-1B inflam inh: inhibitors of inflammasome signaling (IL-1 beta secretion); THP-1 LPS/ATP IL-1B secretion, AlphaLISA, 16 h; stronger effect = lower value; activity change, % at 57.5 µM; 4.7% of 360,000 active; in the data active means activity change below about -50%; inconclusive means mostly about -30% to -49%
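THP-1 cells pretreated 1 hr with compounds (up to 57.5 uM final), then stimulated with LPS (250 ng/mL final) plus ATP (1.25 mM final); secreted IL-1B measured by AlphaLISA after 16 hr, decreased signal indicating inhibition.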
HT1080NT lethal: kills 2HG-producing HT-1080-NT fibrosarcoma cells; HT-1080-NT fibrosarcoma viability, CellTiter-Glo ATP luminescence, 48 h; Potency, µM (doses to about 46.1 µM), for inactives: at the top dose activity, negative = less viability, hits mostly cytotoxic; 1.6% of 360,000 active;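 further: NT is the 2HG producing partner of a matched IDH1 knockdown line; potency means the concentration at half of the fitted maximal effect; 0% = DMSO-treated cells and -100% = media-only wells without cells; nearly all actives have a fitted effect of over 55% in size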
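Fibrosarcoma NT cells, 750 per well in 5% FBS RPMI, were exposed to compound for 48 hours. Viability: CellTiter-Glo luminescence.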
ELG1 DNA repair: blocks ELG1-dependent DNA repair in HEK293T cells | HEK293T ELG1-luciferase reporter, luminescence, 16 h; DNA damage induced by 5-fluorouridine | 2.3% of 330,000 active | Potency, µM (top dose mostly 46.1 µM), for inactives: at the highest dose activity change, negative = inhibition, hits mostly inhibitors; further: potency means the concentration at half of the fitted maximal effect; nearly all actives have a fitted effect of over 55% in size
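Quantitative HTS, concentration-response format. 2,000 cells/well co-treated with 5-fluorouridine and compound, 16 hr in 5% CO2 at 37 °C; ONE-Glo luminescence read after 30 min.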
HT1080 IDH1KD tx: kills HT-1080 cells with IDH1 knockdown | HT-1080 IDH1 knockdown viability, ATP luminescence, 48 h | Potency, µM (series often up to 46.1 µM), for inactives: at the highest dose activity, negative = toxicity, actives largely listed as cytotoxic | 2% of 360,000 active | AID 686971;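 further: potency means the concentration at half of the fitted maximal effect; 0% = DMSO wells and -100% = cell-free medium wells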
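Assay cells: HT-1080 with IDH1 knockdown, 750 per well, RPMI/5% FBS. Exposure: 48 h at 37 °C following 2 h pre-incubation. Read: CellTiter-Glo luminescence; fitted concentration-response, curve class assigned.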
DT40 TDP1 CPT: growth inhibition of DT40 Tdp1-/-;hTDP1 cells with camptothecin (screen for TDP1 inhibitors). 12% of 420,000 active. chicken DT40 Tdp1-/-;hTDP1 cells + 20 nM CPT, ATP luminescence, 48 h. Potency, µM (titrated, usually from 46.2 µM), without a hit: at the highest dose activity change, negative = growth inhibition, hits mostly inhibitors; further: potency means the concentration at half of the fitted maximal effect; nearly all actives have a fitted effect of over 55% in size
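Chicken DT40 Tdp1-/- cells stably complemented with human TDP1 were seeded at 400 cells/well in medium containing 20 nM camptothecin, exposed to pin-transferred compounds, and grown at 37 °C for at least 48 hr. Viability was read as ATP luminescence.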
* = called active by the depositor; i = inactive; ? = inconclusive; . = no result given. Unless noted, the call rests on the fitted dose curve; in most records, active means well fitted curve in the direction sought with a large enough effect; inconclusive means small, poorly fitted or top-dose-only effect, or another doubt; inactive means no such curve, though single readings can be large; an effect the other way counts as inactive or inconclusive. Unless noted, on the % scale 0 is the no-effect control and ±100 the full control effect.

SMILES	TDP1 cell noCPT	IL-1B inflam inh	HT1080NT lethal	ELG1 DNA repair	HT1080 IDH1KD tx	DT40 TDP1 CPT
Cc1ccc(NC(=O)c2c(Cl)nc3ccccn23)cc1	-12.1%	31.5	-16.4%	?	-19.2%	13.4%
COc1cc(/C=c2\sc3n(c2=O)C(c2ccccc2)C(c2ccccc2)=NN=3)ccc1O (centres undefined)	14.6µM*	?	-19.3%	?	-26.6%	?
CCn1c(-c2cccn(Cc3ccccc3)c2=O)n[nH]c1=S	-9.3%	6.5	1.2%	-2.6%	3.0%	4.7%
COc1ccc(CNC(=O)C(c2ccco2)N(C(=O)c2ccccn2)c2ccccc2)cc1 (centres undefined)	23.1µM*	-1.8	-0.5%	?	-8.3%	10.3µM*
CCCCCCN(C(=O)CCCCCN1C(=O)NC(c2ccc([N+](=O)[O-])cc2)C(C(=O)OCc2ccccc2)=C1C)C(C(=O)NCCCC)C1CCCCC1 (centres undefined)	5.8µM*	15.0	1.6%	14.7%	0.0%	?
CCn1c(SCC(=O)NC2CCCCC2)nc2ccccc2c1=O	-21.5%	10.6	0.6%	-3.3%	5.4%	7.5%
Cc1ccc2c(c1)-c1c(c(C(=O)N3CCN(c4cc(Cl)ccc4C)CC3)nn1C)CS2	18.4µM*	.	.	.	.	?
Cc1cc2oc(=O)cc(CN3CCC(C)CC3)c2cc1C	-8.9%	23.6	0.0%	?	4.0%	-16.3%
O=C(Nc1cccc(C(=O)N2CCN(c3ccccc3)CC2)c1)c1ccco1	-24.0%	i	1.5%	?	19.0%	-23.1%
O=C(CC(=O)NN=Cc1ccc2c(c1)CCC2)NN=Cc1ccc2c(c1)CCC2	?	24.3	0.8%	.	19.8%	-6.4%
Cc1cc(C)c(NC(=O)CSc2nc3ccccc3nc2N2CCCCC2)c(C)c1	14.6µM*	.	.	.	.	7.31µM*
O=C(CSc1ccccc1C(=O)NCc1ccccc1)NC1CCCCCCC1	?	-101.0*	4.9%	-24.8%	1.2%	?
S=C(NC1CCCCC1)N1CCc2ccccc2C1	?	6.4	-9.4%	?	?	?
CCn1c(SCC(=O)Nc2cccc(OC)c2)nc2c(c1=O)SCC2	6.9%	8.7	-2.2%	13.5%	0.2%	3.8%
CCc1ccc(N=C2NC(=O)/C(=C/c3cc(OC)c(O)c(OC)c3)S2)cc1	25.9µM*	11.3	-3.2%	?	-11.1%	?
CCOc1ccc2nc(SCC(=O)N3CCCCCC3)c(C#N)cc2c1	-86.7%	-18.0	-15.3%	-21.7%	8.2%	?
COc1cc(C(=O)NCc2nnc(SCC(=O)NC3CCCC3)o2)cc(OC)c1OC	5.1%	39.8	7.3%	?	11.2%	8.6%
COc1ccc(N2CCN(CCCNC(=O)c3ccc(CS(=O)(=O)c4ccc(Cl)cc4)o3)CC2)cc1	20.6µM*	-6.0	-2.9%	-16.3%	-2.2%	?
CCN(C[C@H]1N[C@@](CC)(C(=O)OC)[C@H]2C(=O)N(Cc3ccccc3)C(=O)[C@@H]12)S(=O)(=O)c1ccc(-c2ccccc2)cc1	?	0.0	5.1%	-15.3%	1.9%	?
Cn1c(=O)c2c(SCC(=O)NCc3ccco3)nc(-c3ccccc3)nc2n(C)c1=O	-14.4%	.	.	.	.	4.4%
CCn1c(-c2ccccc2SC)n[nH]c1=S	16.4µM*	-7.5	0.8%	-5.2%	6.8%	14.9%
NC(CSC(c1ccccc1)(c1ccccc1)c1ccccc1)C(=O)O (centres undefined)	5.17µM*	9.7	?	.	?	5.8µM*
COc1cccc(N2CCN(C(=O)c3cc(-c4ccc(F)cc4)[nH]c3C)CC2)c1	20.6µM*	?	-25.7%	20.6µM*	?	14.6µM*
COc1ccc(-c2c(C)nn3c(-c4ccccc4)cc(C)nc23)cc1	?	16.6	-4.0%	?	3.3%	?
CCC(C(=O)OCC(=O)NCc1ccc2c(c1)OCO2)c1ccccc1 (centres undefined)	15.9%	14.2	7.4%	?	-4.3%	-11.4%
SMILES	TDP1 cell noCPT	IL-1B inflam inh	HT1080NT lethal	ELG1 DNA repair	HT1080 IDH1KD tx	DT40 TDP1 CPT
CCN(CC)c1ccc(NC(=O)CN2CCN(c3ccc(F)cc3)CC2)cc1	?	-29.0	-5.3%	-13.9%	0.0%	?
COC(=O)COc1cccc(NC(=O)c2cccs2)c1	-9.9%	-52.6*	-11.2%	0.7%	0.5%	-8.5%
C=CCC(=O)N(CC)CC1CCCN(CCc2cccc(F)c2)C1 (centres undefined)	15.5%	15.5	3.0%	9.1%	-2.1%	-0.1%
COc1cccc(C(=O)OCC(=O)c2c[nH]c3ccccc23)c1O	-7.7%	7.8	-24.1%	?	-3.6%	-13.9%
CCOc1cc(N2CCOCC2)c(OCC)cc1NC(=O)c1ccc(OCc2c(C)noc2C)c(OC)c1	10.3µM*	0.5	12.5%	5.8µM*	17.6%	14.6µM*
CCCOC(=O)C1=C(C)NC2=C(C(=O)CCC2)C1c1cccs1 (centres undefined)	-22.0%	9.7	-2.3%	-4.4%	-5.4%	-17.5%
COc1ccc(-c2noc(=O)n2Cc2ccccc2Cl)cc1	-17.8%	15.0	5.3%	0.9%	4.4%	8.5%
CC1=C(C(=O)OC2CCCC2)C(c2cccc(Cl)c2Cl)CC(=O)N1 (centres undefined)	23.1µM*	.	.	.	.	?
O=C(CSc1ncn(-c2ccccc2)n1)c1cccs1	-14.9%	-52.5*	12.5%	?	14.9%	?
Cc1cccc(C)c1NC(=S)N1CCC(c2ccccc2)C1 (centres undefined)	?	-15.1	-4.1%	-12.4%	1.6%	-1.9%
OCC1(Cc2ccccc2)CCN(Cc2ccc(C(F)(F)F)cc2)CC1	18.4µM*	-50.9*	3.4%	-21.5%	-11.5%	23.1µM*
N#Cc1ccccc1Cn1c(=O)n(C2CCCC2)c(=O)c2ccccc21	18.4µM*	-18.3	-2.9%	-14.8%	-9.9%	16.4µM*
O=C(C1CCN(S(=O)(=O)c2cccc3nonc23)CC1)N1CCN(c2cccc(Cl)c2)CC1	14.6µM*	.	.	.	.	25.9µM*
Cc1cccc(-n2nc([N+](=O)[O-])c(=NC3CCN(Cc4ccccc4)CC3)n2O)c1	11.6µM*	0.0	-5.9%	-10.5%	1.3%	8.2µM*

High-throughput results from PubChem.
